From PubChem BioAssay AID624491 (Broad Institute, 2012)
The whole screen tested about 1,800 compounds, of which about 1,400 (78%) were called active. Roughly 2% stayed inconclusive and do not appear here.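 Rule for the calls: active = fitted curve crossing a set activation limit at or below the highest valid dose tested; inconclusive = flat fit at 30 to 70% activation, or poor fit; inactive = the rest, including signal decreases.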 So high a share suggests a set chosen from earlier hits. The list is a sample of the results. Results with a measured potency or affinity are listed apart.

Test: blockers of NLG process in reporter cells – D54 ERlucT cells, luminescence, cherry-picks, dose response (AID 624491);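 note: signal gain reflects blocked N-linked glycosylation of a luciferase reporter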
Details: D54 ERlucT glycosylation luciferase reporter, 24 h, 100% = twice neutral-control luminescence; series mostly up to 19.5 µM; activation (NLG inhibition): at the top concentration

SMILES	activation (NLG inhibition)
CC(=O)Nc1cccc(-c2ccnc3c2CC(C)(C(=O)NCc2ccc(N(C)C)cc2)O3)c1 (stereo not drawn)	30.5% (inactive)
CC1(C(=O)NCc2ccccc2)Cc2c(-c3ccc4c(c3)OCO4)ccnc2O1 (stereo not drawn)	48.3% (inactive)
O=C(CCl)Nc1cc(-c2ccccc2)nn1-c1ccccc1	-66.9% (inactive)
CCOC(=O)c1c(C)oc2c(F)c(F)c(F)c(F)c2c1=O	-96.3% (inactive)
COc1ccc(S(=O)(=O)Nc2ccc3c(c2)n(C)c(=O)n3C)cc1OC	10.9% [at 5 µM] (inactive)
CCOC(=O)c1c(NC(C)=O)sc2c1CCC(C=O)=C2Sc1ccccc1	14.9% [at 5 µM] (inactive)
CC(=O)Nc1sc(C)c(C)c1C(=O)OCC(=O)Nc1cccc(C)c1	130% (inactive)
COC(=O)c1cc(=O)n(Cc2ccco2)c(=Nc2ccc(F)cc2)s1	1.44% (inactive)
COc1ccc(-c2nc(NC(=O)C3CC(=O)N(c4ccc5c(c4)OCCO5)C3)sc2C)cc1 (stereo not drawn)	38% (inactive)
Cc1cnc(NC(=O)C2CC(=O)N(c3cccc(Cl)c3)C2)s1 (stereo not drawn)	0.274% [at 5 µM] (inactive)
CCOC(=O)C1CCN(Cc2cc(Cl)c3ccccc3c2O)CC1	5.3% (inactive)
CCOC(=O)C1CCN(S(=O)(=O)Cc2ccccc2)CC1	-4.23% [at 5 µM] (inactive)
CCOC(=O)/C=C(\C)Sc1cc(=O)oc2ccccc12	0.993% (inactive)
Cc1ccc(OCC(=O)Nc2ccc(NC(=O)c3cccs3)cc2)c(C)c1	602% (inactive)
Cc1ccc(C(=O)Nc2ccc(C(=O)/C=C/c3cccs3)cc2)cc1	14.5% (inactive)
COc1ccc(Nc2nc(N)c(C(=O)c3ccc(F)cc3)s2)cc1	-4.92% (inactive)
Cc1nn(CC(C)C)c(Cl)c1C(=O)N(c1ccc(Cl)cc1F)S(C)(=O)=O	61.3% (inactive)
C[C@]1(O)CC(=O)C=C[C@H]1Nc1ccccc1	80% (inactive)
COc1cccc(-c2cc(C(=O)Nc3cc(OC)c(OC)c(OC)c3)no2)c1	37.2% (inactive)
COc1cc(NC(=O)N2CCc3nc(NCc4cccc(Oc5ccccc5)c4)ncc3C2)cc(OC)c1OC	33.2% (inactive)
COc1cc2cc(-c3ccc(O)cc3O)nc(C)c2cc1OC	22% (inactive)
COc1ccc(C(=O)n2c(-c3ccco3)nc3ccccc32)cc1	18.1% (inactive)
CCOC(=O)C(=Cc1ccc(-c2ccsc2C(=O)OC)o1)C(=O)OCC	47.5% (inactive)
CCCN(CCC)S(=O)(=O)c1ccc(C(=O)Nc2nc3c(s2)CCc2ccccc2-3)cc1	88.9% (inactive)
O=C(NC1CCCCC1)c1cccc2c1C(=O)c1ccc(-c3ccc(OC(F)(F)F)cc3)cc1S2(=O)=O	-5.59% (inactive)
CCN(CC)c1cc(C)c2cc(NC(=O)c3ccccc3OC)ccc2n1	52.2% (inactive)

SMILES	activation (NLG inhibition)
CCOC(=O)c1cc2sccc2n1CC(=O)N1c2ccccc2CC1C (stereo not drawn)	1420% (inactive)
CCOC(=O)c1cc2c(ccn2C)n1CC(=O)N1CCN(c2ccccc2)CC1	8.28% (inactive)
COC(=O)c1ccc2c(=O)n(Cc3ccc(C(=O)NC(C)C)cc3)c(=S)[nH]c2c1	35% (inactive)
COc1ccc(-n2c(=S)[nH]c3cc(C(=O)NC4CCCCC4)ccc3c2=O)c(OC)c1	29.5% (inactive)
CCN1/C(=C/c2ccc3ccccc3[n+]2CC)C=Cc2ccccc21	84% (inactive)
COc1cc(CCC(=O)Nc2nnc(C)s2)cc(OC)c1OC	31.1% (inactive)
Cc1noc2ncnc(Sc3ccc(Cl)cc3)c12	-2.99% (inactive)
Cc1ccc(C)c(N2CCN(c3cnn(-c4nc5ccccc5s4)c(=O)c3Cl)CC2)c1	79.4% (inactive)
COc1ccc(C2NC(=S)NC3=C2CCCC3=C2SCCS2)cc1 (stereo not drawn)	1170% (inactive)
O=C(Cc1csc(Nc2nc(=S)[nH]c3ccccc23)n1)NCc1cccc(Cl)c1	163% (inactive)
CNC(=O)c1cccc2nc3ccccc3nc12	18.8% (inactive)
COc1cc(C2CC(=O)N(c3ccc(C)cc3)C(=O)C2)cc(OC)c1OC	6.21% (inactive)
CCOc1ccccc1C1CC(=O)Nc2cc3c(cc21)OCCO3 (stereo not drawn)	20.7% (inactive)
CC(C)Oc1ccccc1C1CC(=O)Nc2cc3c(cc21)OCO3 (stereo not drawn)	18.1% (inactive)
COc1cc(/C=C(/C(=O)c2cccs2)c2nc3ccccc3[nH]2)cc(OC)c1O	1.08% (inactive)
O=C(N/N=C/c1ccc2c(c1)OCO2)C1COc2ccccc2O1 (stereo not drawn)	24.7% (inactive)
N#Cc1c(NC(=O)/C=C/c2ccco2)sc2c1CCCC2	30.1% (inactive)
COC(=O)C1=C(C(=O)OC)[C@@H]2N(Cc3ccccc3)c3ccccc3[C@@]23C[C@@H](C(=O)OC)N(C(=O)c2cc(C)oc2C)C3=N1	44.3% (inactive)
CC(C)C1N=C(c2ccc3c(c2)OCO3)CC(c2ccccc2O)N1 (stereo not drawn)	-18.5% (inactive)
CC(=O)c1ccc(OCC(O)CN2CCN(CCN3C(=O)c4cccc5cccc(c45)C3=O)CC2)cc1 (stereo not drawn)	81.5% (inactive)
COc1ccc(-c2cc(C(F)F)n3ncc(C(=O)n4ccnc4C)c3n2)cc1	-88.3% (inactive)
Cc1ccc(-c2cc(C(F)F)n3ncc(C(=O)N4CCc5ccccc54)c3n2)cc1	39.4% (inactive)
CC(=O)N(C(C)=O)n1c(C)nc2sc3c(c2c1=O)CCCC3	-43.7% (inactive)
O=C1/C(=C/c2ccccc2)CCc2ccc(Cl)nc21	-3.41% (inactive)
COc1cccc(-n2c(SCC(=O)NC3CCCCC3)nc3n[nH]c(C)c3c2=N)c1	12.3% (inactive)
NC(=O)c1ccc2c(=O)n3c(-c4cc(Cl)c(N)c(Cl)c4)csc3nc2c1	3.94% [at 5 µM] (inactive)

SMILES	activation (NLG inhibition)
Cc1ccnc(NC(=O)Nc2ccc3c(c2)N(C)C(=O)CS3)c1	17.6% (inactive)
COC(=O)c1ccc(Oc2cc(C)nc(-n3nc(C)cc3C)n2)cc1	28.5% (inactive)
Cc1ccc2cc3c(N)c4c(C)ccc(C)c4nc3nc2c1	-73.8% (inactive)
Cc1cc(N2CCN(c3ccc([N+](=O)[O-])c4cccnc34)CC2)c2ccccc2n1	247% (inactive)
Cc1ccc(N2C(=O)c3cccc4c([N+](=O)[O-])ccc(c34)C2=O)c2cccnc12	-3.7% (inactive)
Cc1ccc2c(c1)NC(=O)[C@@]1(C)[C@@H](c3ccccc3)[C@H]3COc4ccccc4[C@@H]3N1C2=O	60.2% (inactive)
CCN(CC)c1ccc(/C=C/c2cccc[n+]2C)c(OC)c1	-41.1% (inactive)
COc1ccc(C=C(c2nc3ccccc3s2)c2nc3ccccc3s2)cc1O	7.34% (inactive)
O=C(N/N=C/c1ccccn1)c1sc2ccccc2c1Cl	13.7% (inactive)
CC(=O)Nc1cccc(-c2ccnc3c2CC(C(=O)NCc2ccco2)O3)c1 (stereo not drawn)	-17.9% (inactive)
Nc1nc(-c2ccccn2)nc(N)c1Cc1ccc(Cl)cc1Cl	-18.4% (inactive)
CC(=O)Nc1cccc(-c2ccnc3c2CC(C(=O)NCc2ccc(F)c(F)c2)O3)c1 (stereo not drawn)	8.31% (inactive)
COc1ccc(CNC(=O)C2Cc3c(-c4ccc5c(c4)OCO5)ccnc3O2)cc1OC (stereo not drawn)	28.2% (inactive)
CN(C)Cc1c(O)ccc2c1O/C(=C\C=C\c1ccccc1)C2=O	46.5% (inactive)
COc1ccc(OC)c(NS(=O)(=O)c2ccc(N3CCCC3=O)cc2)c1	18.1% (inactive)
COc1ccc(Cl)cc1/C=C/c1ccc2cccc(O)c2n1	3.84% (inactive)
O=C(CC(O)c1ccncc1)c1ccccc1O (stereo not drawn)	16.8% (inactive)
CCOC(=O)c1[nH]c2ccc(F)cc2c1NC(=O)C(C)N1CCc2cc(OC)c(OC)cc2C1 (stereo not drawn)	15.6% (inactive)
C#CC(=O)CC1(CN(Cc2ccccc2)C(=O)OC(C)(C)C)CCCCC1	9.87% (inactive)
CCN(CC(=O)Nc1ccccc1OC)CC(=O)Nc1ccccc1-c1ccccc1	29.8% (inactive)
COC(=O)c1cc(=O)n(Cc2ccc3c(c2)OCO3)c(=Nc2ccc(F)c(Cl)c2)s1	24.9% (inactive)
CC1=C([N+](=O)[O-])C(c2ccccc2)C2=C(N1)c1ccccc1C2=O (stereo not drawn)	32.6% (inactive)
COc1cc2cc(/C=C/C(=O)c3ccco3)c(Cl)nc2cc1OC	-37% (inactive)
COc1ccc([N+](=O)[O-])cc1NC(=O)CCN1CCN(CCO)CC1	0.755% (inactive)
NC(=O)CC(NC(=O)Cc1ccc(Cl)cc1)c1ccc(NC2CC3CCC2C3)c([N+](=O)[O-])c1 (stereo not drawn)	35% (inactive)
NC(=O)CC(NC(=O)c1ccc(Br)cc1)c1ccc(N2CCCCCCC2)c([N+](=O)[O-])c1 (stereo not drawn)	19.6% (inactive)

SMILES	activation (NLG inhibition)
NC(=O)CC(NC(=O)Cc1ccc(Br)cc1)c1ccc(NCc2cc(F)ccc2F)c([N+](=O)[O-])c1 (stereo not drawn)	13.6% [at 5 µM] (inactive)
CC(C)Nc1ccc(C(CC(N)=O)NC(=O)Cc2ccc(Br)cc2)cc1[N+](=O)[O-] (stereo not drawn)	1.2% (inactive)
NC(=O)CC(NC(=O)Cc1ccc(Br)cc1)c1ccc(NC2CCCC2)c([N+](=O)[O-])c1 (stereo not drawn)	24.6% (inactive)
CCCOc1ccc(F)cc1-c1cc(C(=O)Nc2ccc(C(C)C)cc2)[nH]n1	622% (inactive)
Oc1c(Br)cc(Br)cc1CNc1cccc2cccnc12	29.7% (inactive)
Nc1c(C(=O)Nc2ccc(S(=O)(=O)N3CCCC3)cc2)sc2nc3cc4c(cc3cc12)CCC4	-29.1% (inactive)
c1ccc2c(-c3nc4ccccc4[nH]3)cccc2c1	52.4% (inactive)
COc1cccc(C(=O)Nc2ccc3c(c2)C(=O)c2ccccc2C3=O)c1	51.9% (inactive)
CCc1nn(C(C)C(=O)N2CCN(c3ccc(OC)cc3)CC2)c(=O)c2cc3occc3n12 (stereo not drawn)	26.4% (inactive)
O=C(Nc1ccccc1-c1ccccc1)C1CCCC1	43.1% (inactive)
CC#CC#Cc1cccc(=O)o1	18.2% (inactive)
O=C(/C=C/c1ccccc1)c1ccc2c3c(cccc13)CC2	-3.84% (inactive)
Cc1cc(NC(=O)/C=C/C(=O)N(CC(=O)NC2CCCC2)c2ccc(F)cc2)no1	5.47% (inactive)
Cc1cc(NC(=O)CSc2nc3ccccc3c(=O)n2C2CCCC2)no1	25.9% (inactive)
Nc1nc(Nc2ccccc2)sc1C(=O)c1ccccc1	6.8% (inactive)
COc1ccccc1N1CCN(C(=O)c2ccc(Cl)c(S(=O)(=O)NCc3ccco3)c2)CC1	43% (inactive)
COc1cc2ccccc2cc1C(=O)N1CCc2ccccc21	32.7% (inactive)
CCOc1ccc(S(=O)(=O)Nc2cc(OC)ccc2OC)cc1	7.3% (inactive)
COc1cc(-c2nc3cnccn3c2Nc2ccc(C)cc2)ccc1O	78.2% (inactive)
COCCCNC(=O)c1cccc2c(-c3ccc(O)c(OC)c3)coc12	45.3% (inactive)
COc1cc(OC)cc(C(=O)NNC(=O)c2ccc3ccccc3n2)c1	21% (inactive)
CC(C)[n+]1ccn(C2=C([O-])c3ccccc3C(=O)/C2=N\S(=O)(=O)c2ccccc2)c1	-34.1% (inactive)
O=C(CNC(=O)N1CC(=O)Nc2ccccc21)NCCCc1ccccc1	40.4% (inactive)
CC(C)c1ccc(NC(=O)[C@@H](NC(=O)N2CC(=O)Nc3ccccc32)C(C)C)cc1	55.1% (inactive)
CCC(C)[C@H](NC(=O)N1CC(=O)Nc2ccccc21)C(=O)Nc1ccccc1C (stereo partly drawn)	25.7% (inactive)
